This passage reports Potency, outcome and activity change, negative = inhibition results from PubChem BioAssay (NCATS).

Values joined by “and” are separate entries in the source; they are usually repeats but may differ in a detail not shown here. Equal values may be shown once. Inconclusive results are not listed. The source holds several records for some structures; these can differ, active in one and inactive in another. Active and inactive are the calls of the source. Unless noted, calls follow the shape of the dose curve; as a rule, active = well fitted curve in the direction sought with a large enough effect; inconclusive = small, poorly fitted or top-dose-only effect, or another doubt; inactive = no such curve, though single readings can be large; an effect the other way counts as inactive or inconclusive.

Experiment [1] has as its target Cytochrome P450 3A4 (Homo sapiens) (UniProt P08684). Nature of the experiment: qHTS Assay for Inhibitors and Substrates of Cytochrome P450 3A4 (AID 884). Also: nearly all actives have a fitted effect of over 50% in size. Also: potency is read from the fitted curve at half-maximal effect. As to activity change, negative = inhibition: series mostly up to about 57 µM; % is scaled to controls: 0 for no effect and ±100 for the full control effect. An outline of the steps: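 Luminescent readout of luciferin produced by CYP3A4 (20 nM) dealkylation of Luciferin-PPXE, 25 uM (its KM). NADPH-driven reaction ran 60 min at RT after 10 min compound preincubation; data scaled to 57 uM ketoconazole as 100% inhibition.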
A general note: Quantitative high-throughput screening tests each substance at several concentrations.

Experiment [2] concerns the target Cytochrome P450 2C19 (Homo sapiens) (UniProt P33261). The experiment is described as follows: qHTS Assay for Inhibitors and Substrates of Cytochrome P450 2C19 (AID 899). Also: nearly all actives have a fitted effect of over 60% in size. Also: potency is read from the fitted curve at half-maximal effect. An outline of the steps: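 5 nM human CYP2C19 with 10uM Luciferin-H EGE (at KM) in 50mM KPO4, compound preincubated 10 min at 37C, then NADPH regeneration for 60 min at 37C. Luciferin read by luminescence after detection reagent; normalized to 57uM ketoconazole as full inhibition.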

Experiment [3] in a line: qHTS Assay for Identification of Small Molecule Agonists for Thrombopoietin (TPO) Signaling Pathway (AID 917). Also: % is scaled to controls: 0 for no effect and ±100 for the full control effect. Put shortly:
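Quantitative HTS for pathway activators: compounds were pin-transferred onto IL-3-starved Ba/F3 cells expressing human TPO receptor, TPO was added at its EC50 (26 pM final), and after 24 hrs at 37 C reporter luciferase was measured.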

The target in experiment [4] is Muscarinic acetylcholine receptor M1 (Rattus norvegicus) (UniProt P08482). Nature of the experiment: qHTS Assay for Antagonists of Acetylcholine Muscarinic M1 Receptor: Kinetic Measurement of Intracellular Calcium Response (AID 943). Also: series mostly up to about 35 µM; nearly all actives have a fitted effect of over 75% in size. Put shortly: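 Read-out: peak over basal Fluo-4 fluorescence, kinetic at 1 Hz for 4 min after EC80 carbachol (100 nM final). Rat M1-CHO cells, dye loaded 1 h at 37C, compound added 10 min before agonist.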
Sequence of Muscarinic acetylcholine receptor M1 (Rattus norvegicus) (P08482 whole entry, looked up): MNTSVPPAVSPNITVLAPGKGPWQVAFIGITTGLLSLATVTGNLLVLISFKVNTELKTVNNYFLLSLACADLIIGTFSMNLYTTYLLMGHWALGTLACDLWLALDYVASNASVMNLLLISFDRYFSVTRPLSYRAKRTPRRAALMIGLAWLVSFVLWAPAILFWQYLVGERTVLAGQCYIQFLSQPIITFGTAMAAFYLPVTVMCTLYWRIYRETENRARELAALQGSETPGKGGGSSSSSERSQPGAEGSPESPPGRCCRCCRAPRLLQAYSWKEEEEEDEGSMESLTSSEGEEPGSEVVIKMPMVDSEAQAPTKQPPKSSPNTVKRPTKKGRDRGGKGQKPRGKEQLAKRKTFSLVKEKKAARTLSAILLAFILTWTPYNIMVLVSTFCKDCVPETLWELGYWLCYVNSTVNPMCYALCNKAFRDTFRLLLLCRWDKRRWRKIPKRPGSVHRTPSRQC

Experiment [5] addresses Cytochrome P450 2D6 (Homo sapiens) (UniProt P10635). The experiment is described as follows: qHTS Assay for Inhibitors and Substrates of Cytochrome P450 2D6 (AID 891). Also: nearly all actives have a fitted effect of over 60% in size. Also: potency is read from the fitted curve at half-maximal effect. An outline of the steps:
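Luminescent read-out of luciferin formed by 5 nM human CYP2D6 demethylating 30 uM Luciferin-ME EGE (Km level) over 60 min at room temperature after NADPH regeneration addition. Data normalized to full inhibition by 1.43 uM quinidine.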

The target in experiment [6] is Cytochrome P450 2C9 (Homo sapiens) (UniProt P11712). Nature of the experiment: qHTS Assay for Inhibitors and Substrates of Cytochrome P450 2C9 (AID 883). Also: nearly all actives have a fitted effect of over 60% in size. Also: potency is read from the fitted curve at half-maximal effect. Put shortly: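 Human CYP2C9 (10nM) with Luciferin-H at 100uM (its KM) in 25mM KPO4; compound preincubated 10 min at 37C, then NADPH regeneration for 60 min at 37C. Luciferin read by luminescence after detection reagent; normalized to 57uM sulphaphenazole as full inhibition.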
Sequence of Cytochrome P450 2C9 (Homo sapiens) (P11712 whole entry, looked up): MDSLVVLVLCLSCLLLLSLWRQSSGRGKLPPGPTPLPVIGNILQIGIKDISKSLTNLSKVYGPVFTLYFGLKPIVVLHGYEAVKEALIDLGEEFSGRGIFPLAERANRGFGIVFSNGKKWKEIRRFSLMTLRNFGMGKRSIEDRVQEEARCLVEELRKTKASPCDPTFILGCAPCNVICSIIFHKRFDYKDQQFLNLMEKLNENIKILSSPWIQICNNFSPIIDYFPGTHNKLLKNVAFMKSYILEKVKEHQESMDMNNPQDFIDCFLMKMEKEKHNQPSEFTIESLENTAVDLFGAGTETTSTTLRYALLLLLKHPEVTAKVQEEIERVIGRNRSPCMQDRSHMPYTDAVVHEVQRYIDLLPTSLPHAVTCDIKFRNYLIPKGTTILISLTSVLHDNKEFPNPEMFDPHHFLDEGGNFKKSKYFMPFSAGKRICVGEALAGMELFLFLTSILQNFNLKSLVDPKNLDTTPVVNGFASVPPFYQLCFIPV

The target of experiment [7] is Cytochrome P450 3A4 (Homo sapiens) (UniProt P08684). Nature of the experiment: qHTS Assay for Activators of Cytochrome P450 3A4 (AID 885). Also: nearly all actives have a fitted effect of over 65% in size. Also: potency is read from the fitted curve at half-maximal effect. Put shortly: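 CYP3A4 activity: Luciferin-PPXE O-dealkylation, 25uM substrate, 200mM KPO4, RT throughout. Read-out is luciferase luminescence; higher values reflect activation.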
Sequence of Cytochrome P450 3A4 (Homo sapiens) (P08684 whole entry, looked up): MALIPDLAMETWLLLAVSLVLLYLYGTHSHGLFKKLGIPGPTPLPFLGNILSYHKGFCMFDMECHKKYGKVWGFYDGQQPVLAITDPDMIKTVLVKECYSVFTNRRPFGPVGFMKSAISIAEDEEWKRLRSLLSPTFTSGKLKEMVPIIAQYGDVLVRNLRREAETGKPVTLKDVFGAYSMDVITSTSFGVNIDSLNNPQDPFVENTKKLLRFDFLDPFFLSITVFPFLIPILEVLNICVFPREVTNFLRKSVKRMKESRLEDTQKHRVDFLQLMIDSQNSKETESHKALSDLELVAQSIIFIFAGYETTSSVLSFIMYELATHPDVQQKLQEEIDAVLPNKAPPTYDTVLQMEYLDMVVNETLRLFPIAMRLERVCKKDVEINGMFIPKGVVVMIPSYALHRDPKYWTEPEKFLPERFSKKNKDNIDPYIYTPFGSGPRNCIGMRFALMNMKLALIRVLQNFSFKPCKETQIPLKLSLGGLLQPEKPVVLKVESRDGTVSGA
A short description of experiment [8]: AP1 Signaling Pathway (AID 357; active = well fitted curve in either direction with a large enough effect, not every such curve was filed as active;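 also: ME-180 reporter cells stimulated with EGF at its EC50 level; % is scaled to controls: 0 for no effect and ±100 for the full control effect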). Put shortly: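 Titration-series screen for positive or negative modulators of EC50 EGF-induced signaling in ME-180 cells carrying an AP-1-driven beta-lactamase reporter. After 5 hours at 37 degrees Celsius, CCF4 460nm/530nm emission ratio gave %Activity; AC50 values derived.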
The nature of experiment [9]: qHTS Assay for Identification of Small Molecule Antagonists for NFkB Signaling Pathway (AID 895; active = well fitted inhibition curve with a large enough effect in the signal ratio, with a control signal flat, not every such curve was filed as active; the % refers to the signal ratio; also: % is scaled to controls: 0 for no effect and ±100 for the full control effect). Put shortly: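 ME-180 NFkB-bla cells (beta-lactamase under NFkB response element), plated overnight, treated with compound then 10 pM TNF alpha (about EC50) for 5 hrs at 37 C. LiveBLAzer FRET read at 460/530 nm emission, 405 nm excitation.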

Sequence of Cytochrome P450 2D6 (Homo sapiens) (P10635 whole entry, looked up): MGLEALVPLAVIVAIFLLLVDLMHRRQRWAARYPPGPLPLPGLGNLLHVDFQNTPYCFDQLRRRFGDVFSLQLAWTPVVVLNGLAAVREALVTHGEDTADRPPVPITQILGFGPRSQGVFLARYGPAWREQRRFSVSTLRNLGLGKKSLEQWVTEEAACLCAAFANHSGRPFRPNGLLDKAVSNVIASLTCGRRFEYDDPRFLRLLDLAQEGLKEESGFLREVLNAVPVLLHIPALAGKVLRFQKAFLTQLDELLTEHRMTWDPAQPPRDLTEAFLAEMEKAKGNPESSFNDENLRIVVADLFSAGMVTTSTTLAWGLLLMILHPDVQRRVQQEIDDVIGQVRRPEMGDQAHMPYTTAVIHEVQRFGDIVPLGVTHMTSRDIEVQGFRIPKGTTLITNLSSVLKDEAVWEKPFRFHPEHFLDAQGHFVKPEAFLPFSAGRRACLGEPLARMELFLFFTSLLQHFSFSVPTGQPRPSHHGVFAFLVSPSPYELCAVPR
Sequence of Cytochrome P450 2C19 (Homo sapiens) (P33261 whole entry, looked up): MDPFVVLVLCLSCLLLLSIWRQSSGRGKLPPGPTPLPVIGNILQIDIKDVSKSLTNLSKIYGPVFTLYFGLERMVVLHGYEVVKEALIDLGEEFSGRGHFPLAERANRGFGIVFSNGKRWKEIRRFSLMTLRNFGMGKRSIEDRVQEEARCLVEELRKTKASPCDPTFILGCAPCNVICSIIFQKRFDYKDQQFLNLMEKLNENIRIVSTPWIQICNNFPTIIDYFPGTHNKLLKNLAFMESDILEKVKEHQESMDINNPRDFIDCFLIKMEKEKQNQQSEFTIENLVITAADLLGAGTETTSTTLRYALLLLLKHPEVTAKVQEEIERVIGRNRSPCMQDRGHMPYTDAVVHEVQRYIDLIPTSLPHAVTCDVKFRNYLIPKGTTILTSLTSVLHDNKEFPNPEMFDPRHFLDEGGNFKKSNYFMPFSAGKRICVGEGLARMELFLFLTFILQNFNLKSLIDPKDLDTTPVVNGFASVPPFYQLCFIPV

As for `N[C@@]1(C(=O)O)CC[C@H](C(=O)O)C1`, the Potency entry in experiment [1], in experiment [2] and in experiment [4] was “inactive” each time. In addition, in experiment [3], the call was inactive.
Regarding `CCCN[C@@H]1CCc2c(OC)cccc2[C@@H]1C`, the Potency in [5] is 251 nM (active).
Consider `N[C@H](CP(=O)(O)O)C(=O)O`, for which the Potency result in [6], in experiment [5], in experiment [2] and in experiment [4] was “inactive” each time. Further, in experiment [3], the call was inactive.
Consider `C=C(C)CN1CC[C@@]23c4c5ccc(O)c4O[C@H]2c2[nH]c4ccccc4c2C[C@]3(O)[C@@H]1C5`, for which, in [7], the Potency entry was “inactive”.
As for `O=C1C2CCN(CC2)C1(CO)CO`, the activity change, negative = inhibition in experiment [8] is 3.23% [at 7.69 µM] (inactive). For the same compound, the values for the Potency in experiment [6] and in experiment [2] were 63.1 nM (active) and 631 nM (active), respectively.
On to `C/C(O)=C(/C#N)C(=O)Nc1cc(Br)ccc1Br`, for which the result in experiment [8] and in experiment [3] was inactive. In [6], the Potency was 7940 nM (active). Also, the Potency result in [7], in experiment [5], in experiment [9], in [2] and in experiment [4] was “inactive” in each case.
Regarding `CCN1C[C@]2(COC(=O)c3ccccc3N3C(=O)C[C@H](C)C3=O)CC[C@H](OC)[C@@]34[C@@H]5C[C@H]6[C@H](OC)[C@H]5[C@](O)(C[C@@H]6OC)[C@@](O)([C@@H](OC)[C@@H]23)[C@@H]14`, the Potency entry in experiment [6] is “inactive”.
With `c1ccc(CCCCN2CCC(c3ccccc3)CC2)cc1`, the Potency result in experiment [1] is “inactive”. Besides, the Potency is 31600 nM (active) in experiment [7] and 39.8 nM (active) in [5].
In the case of `c1ccc([C@H]2CNCc3ccccc32)cc1`, the Potency result in [7] is “inactive”. For the same compound, in experiment [5], the Potency was 5010 nM (active).
For the compound `C[C@H](N)Cc1cnc[nH]1`, the Potency entry in [4] is “inactive”.
For the compound `COc1ccc(CNC(=O)/C=C\c2ccc3[nH]cc(CCN(C)C)c3c2)cc1`, the Potency entry in experiment [6], in [7], in experiment [5] and in experiment [2] was “inactive” each time. For the same compound, the compound was classed as inactive in experiment [3].
In the case of `C=C1[C@@H](O)C2C=CC[C@H](C)C(=O)[C@@](C)(O)C=C[C@@H](OC(C)=O)[C@@]23C(=O)N[C@H](Cc2ccccc2)[C@@H]3[C@@H]1C` (stereo partly drawn), in [7], the Potency entry is “inactive”.
As to `O=C1NCN(c2ccccc2)C12CCN(C[C@H]1COc3ccccc3O1)CC2`, the Potency in experiment [5] is 126 nM (active) and 63.1 nM (active); in experiment [2] it was “inactive and 7.94 µM (active)”. For the same compound, the outcome in experiment [3] was inactive. Further, the Potency entry in [4] is “inactive”.
With `CC1=C(O)C(=O)[C@H]2O[C@@H]2C1=O`, in experiment [2], the Potency is 158 nM (active).
Take `COC(=O)N1CCN(C(=O)Cc2ccc(Cl)c(Cl)c2)[C@H](CN2CCCC2)C1`: the Potency entry in [7] and in [9] was “inactive” throughout. In experiment [3], the compound was called inactive.
Turning to `CC(C)(c1ccc(OCC2CO2)cc1)c1ccc(OCC2CO2)cc1` (stereo not drawn), in experiment [1], the Potency result was “inactive”.
For `O=C1CC[C@@]2(O)[C@H]3Cc4ccc(O)c5c4[C@@]2(CCN3CC2CC2)[C@@H]1O5`, the compound was called inactive in [3].
In the case of `CN(C(=O)Cc1ccc(Cl)c(Cl)c1)[C@H](CN1CCCC1)c1ccccc1`, the values for the Potency in [1] and in experiment [2] were 6310 nM (active) and 316 nM (active), respectively. In addition, the Potency result in experiment [7] was “inactive”.
Take `NC(=NCCc1ccc(I)cc1)SCCCc1cnc[nH]1`: the Potency in [1] was 794 nM (active). The Potency entry in experiment [7] was “inactive”.
In the case of `COC1=CC(=O)OC(/C=C/c2ccccc2)C1` (stereo not drawn), in experiment [8], the call was inactive.
For `O=C(/C=C\c1ccc(Cl)cc1)N[C@@]12CCC(=O)[C@@H]3Oc4c(O)ccc5c4[C@@]31CCN(CC1CC1)[C@@H]2C5`, the Potency entry in [7] was “inactive”. Also, the Potency in [5] was 5010 nM (active).
